The text below walks through data of PubChem BioAssay (NCATS).

Records with an inconclusive call do not appear. Calls of active or inactive are those of the source. Unless noted, calls follow the shape of the dose curve; as a rule, active = well fitted curve in the direction sought with a large enough effect; inconclusive = small, poorly fitted or top-dose-only effect, or another doubt; inactive = no such curve, though single readings can be large; an effect the other way counts as inactive or inconclusive.

The target of experiment [1] is Lysosomal acid glucosylceramidase (Homo sapiens) (UniProt P04062). Kind of experiment: Glucocerebrosidase-p2 (AID 348; in the data active = potency below about 10 µM; also: potency is read from the fitted curve at half-maximal effect). The conditions noted are these: purified GBA, blue fluorogenic substrate, 40 min. A digest of the protocol: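 Compounds titrated from 0.6 nM upwards against 0.2 nM enzyme in pH 5.9 citric acid/KH2PO4, taurocholate, tween-20; blue fluorogenic substrate 80 uM, 40 min room temperature, stopped and read Ex 365/Em 440 for AC50.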

The target of experiment [2] is Cytochrome P450 1A2 (Homo sapiens) (UniProt P05177). In words: p450-cyp1a2 (AID 410; calls by dose curve; also: potency is read from the fitted curve at half-maximal effect). To be noted: recombinant CYP1A2, luciferin-ME demethylation, luminescence; series mostly up to 57 µM. A digest of the protocol: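 Luminescent readout of luciferin formed from Luciferin-ME by human CYP1A2; data normalized against complete inhibition by 57 uM furafylline. Enzyme 20nM, substrate 100uM at Km, 100mM KPO4 buffer, 60 min reaction at room temperature.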

For experiment [3], the target named is Glucocorticoid receptor (Homo sapiens) (UniProt P04150). Kind of experiment: GR-GFP Redistribution (AID 450;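 active = compounds whose dose series gives a full or clear partial fitted curve of increased nuclear translocation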; also: potency is read from the fitted curve at half-maximal effect). The conditions noted are these: U2OS GR-GFP nuclear translocation, laser cytometry, 2 h.
The target is the same in experiment [4]. Kind of experiment: GR-EFC Redistribution (AID 451; calls by dose curve; also: potency is read from the fitted curve at half-maximal effect). The conditions noted are these: CHO-K1 GR-EFC translocation, beta-gal luminescence, 2 h. The method, boiled down: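 CHO-K1 cells expressing nuclear EA and GR-ED fragments of b-gal; compounds titrated up to 46 uM final, 2 h at 37 C. GR nuclear translocation read as complemented b-gal luminescence after 1 h RT detection.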

Experiment [5] has as its target Mitogen-activated protein kinase 10 (Mus musculus) (UniProt Q61831). Kind of experiment: JNK3 AlphaScreen Assay (AID 530; active = well fitted curve in either direction with a large enough effect, not every such curve was filed as active;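 also: kinase came from lysate of stimulated human HepG2 cells; signal reports phosphorylation of biotinylated GST-cJun 1-79 at Ser73 with 10 µM ATP; % is scaled to controls: 0 for no effect and ±100 for the full control effect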). The conditions noted are these: JNK3 lysate, c-Jun phosphorylation; series mostly up to 57.1 µM. A digest of the protocol:
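Pre-activated (IL-1β/TNFα) JNK3 in HepG2 lysates phosphorylates biotin-GST-cJun(1-79), 10 uM ATP; anti-phospho-cJun(Ser73) AlphaScreen read at room temperature, pH 7.6 Tris buffer. Compounds pre-incubated 15 min as titrations.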
Background: In Alpha technology, singlet oxygen from a donor bead excites a nearby acceptor bead.

The target in experiment [6] is 3',5'-cyclic-AMP phosphodiesterase 4B (Homo sapiens) (UniProt Q07343). Kind of experiment: qHTS Assay for Inhibitors of PDE-IV (AID 607; active = well fitted activation curve with a large enough effect in the main read-out, with a control signal flat, not every such curve was filed as active; also: % of control where 0% means no effect). The conditions noted are these: HEK293 ACTOne CNG channel cells, membrane potential fluorescence; series mostly up to 22.9 µM. A digest of the protocol: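 HEK293 ACTOne cells with CNG channel (1000/well), endogenous PDE4; membrane potential dye, compounds up to 22.9 uM final. Fluorescence Ex 535/Em 590; RO 20-1724 (100 uM final) as reference.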
Background: qHTS replaces the single test concentration by a dilution series.

Experiment [7] is described as follows: qHTS Assay for Lipid Storage Modulators (AID 1519; calls by dose curve). To be noted: Drosophila S3 cells, BODIPY lipid droplet/cell ratio, laser cytometry, cells loaded with oleic acid; for activity change, negative = inhibition: at 57.5 µM (top of the series). A digest of the protocol:
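Cells seeded at 5,000 per well were treated with compounds over a concentration series and loaded with oleic acid (400 uM, as added). Lipid droplet fluorescence (488 nm excitation, 500-530 nm channel) was read by laser-scanning cytometry and normalized to 20 uM Triacsin C.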

Experiment [8] addresses Dual specificity protein kinase CLK4 (Homo sapiens) (UniProt Q9HAZ1). In words: qHTS Assay for Inhibitors of CDC-like Kinase 4 (Kinase-Glo Assay) (AID 1770). Also: nearly all actives have a fitted effect of over 65% in size. Also: potency is read from the fitted curve at half-maximal effect. The conditions noted are these: recombinant Clk4, Kinase-Glo ATP depletion luminescence; series mostly up to 66.7 µM. A digest of the protocol: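 Substrate mix (RS peptide 100 uM, ATP 1 uM) dispensed, compound pinned in, then Clk4 added to 25 nM final. Incubated 4.5 h at RT; Kinase-Glo reagent added, luminescence read after 5 min.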

For experiment [9] the target is unchanged. In words: qHTS Assay for Inhibitors of CDC-like Kinase 4 (ADP-Glo Assay) (AID 1771). Also: nearly all actives have a fitted effect of over 70% in size. Also: potency is read from the fitted curve at half-maximal effect. The conditions noted are these: recombinant CLK4, ADP-Glo luminescence; series mostly up to 80 µM. A digest of the protocol:
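Luminescence from ADP-Glo reports ADP produced by 25 nM Clk4 acting on 100 uM RS repeat peptide with 1 uM ATP over 1 hr at room temperature; residual ATP is depleted before ADP is converted to ATP for detection.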

For experiment [10] the target is unchanged. In words: qHTS Assay for Inhibitors of CDC-like Kinase 4 (ADP-FP Assay) (AID 1795). Also: nearly all actives have a fitted effect of over 60% in size. Also: potency is read from the fitted curve at half-maximal effect. To be noted: Transcreener ADP fluorescence polarization; series mostly up to 50 µM. The method, boiled down:
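Clk4 6.25 nM; RS peptide 100 uM; ATP 1 uM; 25 mM Tris pH 7.5, 10 mM MgCl2; 1 h reaction. ADP detected via antibody/orange tracer FP displacement; TG003 positive control.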

Experiment [11] has as its target Ubiquitin carboxyl-terminal hydrolase 1 (Homo sapiens) (UniProt O94782). In words: Inhibitors of USP1/UAF1: Pilot qHTS (AID 504865).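 Also: rhodamine fluorescence freed from ubiquitin-rhodamine substrate followed over time; top concentration of the series differs between compounds; % is scaled to controls: 0 for no effect and ±100 for the full control effect; nearly all actives have a fitted effect of over 35% in size.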 To be noted: purified USP1/UAF1, Ub-rhodamine cleavage fluorescence; series mostly up to 54.9 µM. A digest of the protocol: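 In 50mM HEPES pH 7.8 containing 0.5mM EDTA, 1mM TCEP, 0.1 mg/ml BSA and 0.01% Tween-20, 1nM USP1/UAF1 is exposed to compound for 15 min, then Ub-Rho (150nM final) is added and fluorescence is read over time.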

Experiment [12] is described as follows: Primary qHTS for small molecule stabilizers of the endoplasmic reticulum resident proteome: Secreted ER Calcium Modulated Protein (SERCaMP) assay (AID 1508630). Also: % is scaled to controls: 0 for no effect and ±100 for the full control effect. The conditions noted are these: SH-SY5Y GLuc-SERCaMP (Gaussia luciferase released on ER calcium loss) secretion, thapsigargin, luminescence; series mostly up to 38.4 µM. The method, boiled down: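 GLuc-SERCaMP-expressing SH-SY5Y cells, pretreated 16 h with compound, are challenged with thapsigargin to empty ER calcium stores; after 4 h, coelenterazine is added directly to the medium and luminescence is imaged.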

The target in experiment [13] is Cytochrome P450 3A4 (Homo sapiens) (UniProt P08684). In words: qHTS Assay for Activators of Cytochrome P450 3A4 (AID 885). Also: nearly all actives have a fitted effect of over 65% in size. The conditions noted are these: recombinant CYP3A4, Luciferin-PPXE luminescence, 60 min; series mostly up to 57.1 µM. A digest of the protocol: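 Human CYP3A4 (20 nM) with Luciferin-PPXE at 25 uM (its KM) in 200 mM KPO4; 10 min compound preincubation, then NADPH regeneration and 60 min reaction at RT. Luciferin read by luminescence; normalized to 57 uM ketoconazole full inhibition.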

Experiment [14] can be described thus: AP1 Signaling Pathway (AID 357; active = well fitted curve in either direction with a large enough effect, not every such curve was filed as active;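 also: ME-180 reporter cells stimulated with EGF at its EC50 level; % is scaled to controls: 0 for no effect and ±100 for the full control effect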). The conditions noted are these: ME-180 AP-1-bla reporter, EGF-induced, beta-lactamase ratio, 5 h; at 7.69 µM (top of the series) unless noted. The method, boiled down: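 A ratiometric CCF4 readout (405 nm excitation; 460 and 530 nm emission) quantified AP-1-driven beta-lactamase in ME-180 cells after 5 h with compound and EC50 EGF; AC50 values were derived for activators and inhibitors.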

A short description of experiment [15]: NFAT Signaling Pathway (AID 444; active = well fitted curve in either direction with a large enough effect, not every such curve was filed as active;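 also: carbachol stimulus at about its EC50 of 1 µM final; % is scaled to controls: 0 for no effect and ±100 for the full control effect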). The conditions noted are these: Jurkat NFAT-bla M1, carbachol, beta-lactamase ratio, 5 h; at 7.69 µM (top of the series) unless noted. A digest of the protocol: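 Jurkat cells with NFAT-driven β-lactamase reporter and co-expressed M1 receptor, stimulated with carbachol (final 1 uM, ~EC50), compound titration, 5 h at 37 °C. CCF4 loaded 1 h at RT; 460/530 nm ratio gave %activity and AC50.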

A short description of experiment [16]: Stat Signaling Pathway (AID 446; active = well fitted curve in either direction with a large enough effect, not every such curve was filed as active). The conditions noted are these: ME-180 (cervical carcinoma) SIE beta-lactamase reporter, IL-6 stimulated, 5 h; at 7.69 µM (top of the series) unless noted. The method, boiled down:
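ME-180 cells carrying a SIE-driven beta-lactamase reporter are stimulated with 40 pM IL-6 for 5 h at 37C in the presence of compound. The 460/530 nm FRET substrate ratio is read after 2.5 h at RT. Data are normalised to 300 pM IL-6 and to 125 nM JAK inhibitor controls.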

The mark [17] stands for this setting: measured here: cell count channel max response.
Setting [18] is: measured here: lipid channel max response.

Dual specificity protein kinase CLK4 (Homo sapiens), sequence (Q9HAZ1 whole entry, looked up): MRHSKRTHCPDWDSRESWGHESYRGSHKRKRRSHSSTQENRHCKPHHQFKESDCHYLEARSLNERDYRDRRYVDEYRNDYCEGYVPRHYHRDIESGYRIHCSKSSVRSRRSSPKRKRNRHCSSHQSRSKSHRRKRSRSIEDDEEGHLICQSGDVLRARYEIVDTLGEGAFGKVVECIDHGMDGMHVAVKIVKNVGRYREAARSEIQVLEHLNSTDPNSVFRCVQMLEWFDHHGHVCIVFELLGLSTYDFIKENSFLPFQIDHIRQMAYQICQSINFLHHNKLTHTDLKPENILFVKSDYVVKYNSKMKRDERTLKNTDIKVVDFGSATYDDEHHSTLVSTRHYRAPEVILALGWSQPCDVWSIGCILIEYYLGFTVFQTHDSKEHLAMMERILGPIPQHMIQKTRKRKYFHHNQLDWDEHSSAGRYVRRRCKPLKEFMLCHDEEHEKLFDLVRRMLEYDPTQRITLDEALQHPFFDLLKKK
3',5'-cyclic-AMP phosphodiesterase 4B (Homo sapiens), sequence (Q07343 whole entry, looked up): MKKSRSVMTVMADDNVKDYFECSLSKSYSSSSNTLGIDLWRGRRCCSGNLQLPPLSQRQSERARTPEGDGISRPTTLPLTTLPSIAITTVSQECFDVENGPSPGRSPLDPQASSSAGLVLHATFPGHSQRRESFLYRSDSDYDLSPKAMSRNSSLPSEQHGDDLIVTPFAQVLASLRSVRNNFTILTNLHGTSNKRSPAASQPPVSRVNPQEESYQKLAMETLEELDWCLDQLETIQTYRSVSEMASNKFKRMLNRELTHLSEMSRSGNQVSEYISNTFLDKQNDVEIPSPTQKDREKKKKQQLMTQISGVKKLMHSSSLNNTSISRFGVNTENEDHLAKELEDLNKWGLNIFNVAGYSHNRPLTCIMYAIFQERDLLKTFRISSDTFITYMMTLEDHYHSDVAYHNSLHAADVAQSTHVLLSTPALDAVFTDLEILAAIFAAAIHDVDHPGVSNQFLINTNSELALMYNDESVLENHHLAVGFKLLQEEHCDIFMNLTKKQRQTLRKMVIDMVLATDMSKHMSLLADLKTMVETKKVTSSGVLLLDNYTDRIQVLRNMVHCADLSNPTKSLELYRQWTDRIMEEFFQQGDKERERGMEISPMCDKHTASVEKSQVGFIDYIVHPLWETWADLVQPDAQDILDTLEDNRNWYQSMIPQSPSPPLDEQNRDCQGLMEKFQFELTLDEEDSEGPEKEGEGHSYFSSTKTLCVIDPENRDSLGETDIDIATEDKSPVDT
Ubiquitin carboxyl-terminal hydrolase 1 (Homo sapiens), sequence (O94782 whole entry, looked up): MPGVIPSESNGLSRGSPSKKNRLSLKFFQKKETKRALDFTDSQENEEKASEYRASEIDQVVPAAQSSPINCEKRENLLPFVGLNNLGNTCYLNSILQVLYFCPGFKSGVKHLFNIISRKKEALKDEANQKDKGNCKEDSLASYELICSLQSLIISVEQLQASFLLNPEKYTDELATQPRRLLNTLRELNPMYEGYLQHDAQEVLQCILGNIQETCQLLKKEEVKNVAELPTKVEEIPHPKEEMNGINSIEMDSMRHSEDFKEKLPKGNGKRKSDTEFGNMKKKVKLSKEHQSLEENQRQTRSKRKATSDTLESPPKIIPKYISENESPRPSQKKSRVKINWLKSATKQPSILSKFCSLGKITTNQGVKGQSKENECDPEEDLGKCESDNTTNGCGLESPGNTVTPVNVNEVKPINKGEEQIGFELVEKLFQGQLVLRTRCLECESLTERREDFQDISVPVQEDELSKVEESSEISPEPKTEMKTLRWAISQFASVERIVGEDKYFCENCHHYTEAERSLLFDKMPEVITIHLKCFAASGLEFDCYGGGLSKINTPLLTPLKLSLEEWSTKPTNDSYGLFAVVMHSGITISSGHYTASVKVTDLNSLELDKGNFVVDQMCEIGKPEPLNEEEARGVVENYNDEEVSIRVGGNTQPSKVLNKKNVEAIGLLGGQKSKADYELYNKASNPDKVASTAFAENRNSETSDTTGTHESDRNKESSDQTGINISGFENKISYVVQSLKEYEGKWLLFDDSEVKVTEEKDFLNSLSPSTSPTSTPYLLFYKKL
Lysosomal acid glucosylceramidase (Homo sapiens), sequence (P04062 whole entry, looked up): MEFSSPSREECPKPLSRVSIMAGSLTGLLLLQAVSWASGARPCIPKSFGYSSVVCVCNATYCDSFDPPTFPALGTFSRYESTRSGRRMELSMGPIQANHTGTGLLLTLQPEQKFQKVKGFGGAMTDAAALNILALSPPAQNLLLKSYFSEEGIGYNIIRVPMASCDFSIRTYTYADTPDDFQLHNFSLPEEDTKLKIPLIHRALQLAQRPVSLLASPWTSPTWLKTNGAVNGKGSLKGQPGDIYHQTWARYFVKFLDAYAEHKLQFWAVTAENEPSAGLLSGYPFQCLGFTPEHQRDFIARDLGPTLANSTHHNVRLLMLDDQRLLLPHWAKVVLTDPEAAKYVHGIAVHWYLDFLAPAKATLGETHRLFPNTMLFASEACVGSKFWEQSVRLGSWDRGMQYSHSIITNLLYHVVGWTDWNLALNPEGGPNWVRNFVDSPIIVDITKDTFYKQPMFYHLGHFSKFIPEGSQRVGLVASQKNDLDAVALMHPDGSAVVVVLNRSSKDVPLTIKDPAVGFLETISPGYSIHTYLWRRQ
Cytochrome P450 1A2 (Homo sapiens), sequence (P05177 whole entry, looked up): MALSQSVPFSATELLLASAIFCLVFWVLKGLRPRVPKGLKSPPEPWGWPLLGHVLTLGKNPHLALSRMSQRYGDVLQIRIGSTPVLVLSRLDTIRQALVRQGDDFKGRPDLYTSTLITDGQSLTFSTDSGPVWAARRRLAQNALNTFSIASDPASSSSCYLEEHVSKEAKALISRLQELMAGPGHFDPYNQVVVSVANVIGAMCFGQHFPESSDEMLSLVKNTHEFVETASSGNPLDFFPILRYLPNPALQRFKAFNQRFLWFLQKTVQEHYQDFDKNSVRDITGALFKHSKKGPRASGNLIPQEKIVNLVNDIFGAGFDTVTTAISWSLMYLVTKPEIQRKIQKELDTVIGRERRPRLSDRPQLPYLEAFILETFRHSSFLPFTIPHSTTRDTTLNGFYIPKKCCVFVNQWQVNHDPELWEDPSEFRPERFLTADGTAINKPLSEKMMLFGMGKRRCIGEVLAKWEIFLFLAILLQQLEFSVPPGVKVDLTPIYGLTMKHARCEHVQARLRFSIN
Glucocorticoid receptor (Homo sapiens), sequence (P04150 whole entry, looked up, the tested form may be a part): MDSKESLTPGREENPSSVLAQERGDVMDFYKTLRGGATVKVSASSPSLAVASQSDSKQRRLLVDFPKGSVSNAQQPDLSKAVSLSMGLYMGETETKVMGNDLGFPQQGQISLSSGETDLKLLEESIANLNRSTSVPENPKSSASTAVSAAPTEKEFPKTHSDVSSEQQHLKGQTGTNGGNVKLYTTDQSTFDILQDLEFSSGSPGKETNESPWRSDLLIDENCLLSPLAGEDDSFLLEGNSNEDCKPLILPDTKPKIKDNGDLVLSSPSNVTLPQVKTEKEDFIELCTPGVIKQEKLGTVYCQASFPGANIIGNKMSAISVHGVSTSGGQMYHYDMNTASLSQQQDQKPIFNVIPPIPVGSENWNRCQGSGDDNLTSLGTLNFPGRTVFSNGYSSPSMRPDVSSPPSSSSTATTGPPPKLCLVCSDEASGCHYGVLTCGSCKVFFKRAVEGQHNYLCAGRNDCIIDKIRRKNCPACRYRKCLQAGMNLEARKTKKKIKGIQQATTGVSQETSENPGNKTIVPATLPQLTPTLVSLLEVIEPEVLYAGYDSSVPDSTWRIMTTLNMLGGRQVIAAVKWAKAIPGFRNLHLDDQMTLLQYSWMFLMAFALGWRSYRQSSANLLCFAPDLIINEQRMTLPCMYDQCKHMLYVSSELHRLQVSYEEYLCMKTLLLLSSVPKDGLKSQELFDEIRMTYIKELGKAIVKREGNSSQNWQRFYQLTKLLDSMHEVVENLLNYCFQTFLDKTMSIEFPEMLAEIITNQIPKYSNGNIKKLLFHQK
Cytochrome P450 3A4 (Homo sapiens), sequence (P08684 whole entry, looked up): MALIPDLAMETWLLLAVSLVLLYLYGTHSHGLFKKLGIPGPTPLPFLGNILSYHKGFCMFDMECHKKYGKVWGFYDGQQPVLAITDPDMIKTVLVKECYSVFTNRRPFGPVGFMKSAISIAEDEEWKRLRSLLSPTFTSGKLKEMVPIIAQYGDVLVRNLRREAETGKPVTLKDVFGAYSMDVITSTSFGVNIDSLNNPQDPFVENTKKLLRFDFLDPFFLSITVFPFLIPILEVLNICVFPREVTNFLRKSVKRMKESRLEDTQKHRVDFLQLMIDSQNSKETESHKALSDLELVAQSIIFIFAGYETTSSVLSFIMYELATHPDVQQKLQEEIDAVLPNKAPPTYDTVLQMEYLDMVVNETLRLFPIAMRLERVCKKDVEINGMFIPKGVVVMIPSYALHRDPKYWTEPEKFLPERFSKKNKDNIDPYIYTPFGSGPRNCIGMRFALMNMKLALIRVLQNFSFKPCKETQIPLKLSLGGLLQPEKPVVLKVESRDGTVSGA

As to `COCCn1c(=O)cnc2cnc(Nc3ccccc3)nc21`, the Potency in experiment [1] is > 11.4 µM (inactive); in experiment [2], 1 µM (active); in experiment [3] it was > 9.22 µM (inactive); in experiment [4], > 46 µM (inactive); in [8], 3.55 µM (active); in [9], 3.16 µM (active). In addition, the Potency in experiment [10] was 2.82 µM (active). Besides, the compound was called inactive in experiment [5]. For the same compound, the Potency entry in [6], in experiment [11] and in experiment [12] was “inactive” each time. Also, in [7], the activity change, negative = inhibition was -9% (inactive). The max response is -2.6% in [7] (setting [17]) and -12.1% in experiment [7] (setting [18]).
Regarding `CCNc1ncc2nc(-c3ccccc3)c(=O)n(Cc3cccs3)c2n1`, the Potency was > 11.4 µM (inactive) in experiment [1], 0.316 µM (active) in experiment [2], > 9.22 µM (inactive) in experiment [3] and > 46 µM (inactive) in experiment [4]. Besides, in experiment [5], the outcome was inactive. Further, the Potency result in experiment [13], in experiment [8], in experiment [9], in [10], in [11] and in experiment [12] was “inactive” in each case. Moreover, the activity change, negative = inhibition in [7] was 1.76% (inactive). The max response in [7] (setting [17]) is 17.2%; in experiment [7] (setting [18]), 16%.
For the compound `CCNc1ncc2nc(-c3ccc(OC)cc3)c(=O)n(C[C@H]3CCCO3)c2n1`, the Potency in [1] is > 11.4 µM (inactive); in experiment [3] it was > 9.22 µM (inactive); in [4], > 46 µM (inactive). For the same compound, the activity change, negative = inhibition in [14] was -5.93% (inactive); in experiment [7] it was -3.19% (inactive). Further, in [5], the compound was called inactive. Besides, the max response in experiment [7] (setting [17]) was determined as 8.2%; in [7] (setting [18]), 0.991%. Moreover, the Potency result in experiment [8], in experiment [9], in experiment [10], in experiment [11] and in experiment [12] was “inactive” each time.
For the compound `COc1cccc(Cn2c(=O)c(-c3cc(F)cc(F)c3)nc3cnc(N4CCN(C)CC4)nc32)c1`, the Potency is > 11.4 µM (inactive) in experiment [1], > 9.22 µM (inactive) in experiment [3] and > 46 µM (inactive) in [4]. Moreover, the Potency result in experiment [2], in experiment [6], in [13], in [8], in experiment [9] and in experiment [10] was “inactive” throughout. The Potency result in experiment [11] and in experiment [12] was “inactive” throughout. Besides, the outcome in experiment [5] was inactive. Besides, in [7], the activity change, negative = inhibition is 1.17% (inactive). For the same compound, the max response was determined as 19% in experiment [7] (setting [17]) and 18.2% in experiment [7] (setting [18]).
Turning to `COc1cccc(Nc2ncc3nc(-c4ccc(Cl)cc4)c(=O)n(C4CC4)c3n2)c1`, the Potency in experiment [1] is > 11.4 µM (inactive); in experiment [3] it was > 9.22 µM (inactive); in experiment [4], > 46 µM (inactive). Moreover, the activity change, negative = inhibition was -4.19% (inactive) in [15] and -3.5% (inactive) in experiment [7]. Besides, the activity, negative = inhibition in experiment [16] is -10.8% (inactive). Besides, the outcome in [5] was inactive. For the same compound, the Potency result in [6], in experiment [8], in experiment [9], in [10], in experiment [11] and in experiment [12] was “inactive” in each case. Also, the max response in [7] (setting [17]) is -0.959%; in [7] (setting [18]) it was -5.52%.
As for `COc1ccc(-c2nc3cnc(Oc4cccc(Cl)c4)nc3n(CCC#N)c2=O)cc1`, the results for the Potency in experiment [1], in experiment [3] and in experiment [4] were > 11.4 µM (inactive), > 9.22 µM (inactive) and > 46 µM (inactive), respectively. Further, the values for the activity change, negative = inhibition in experiment [14] and in experiment [7] were -19.7% (inactive) and 2.97% (inactive), respectively. In [16], the activity, negative = inhibition is -7.46% (inactive). Moreover, the compound was classed as inactive in experiment [5]. For the same compound, the Potency entry in [6], in [8], in experiment [9], in experiment [10], in [11] and in experiment [12] was “inactive” in each case. Besides, the figures for the max response in experiment [7] (setting [17]) and in experiment [7] (setting [18]) were 13.8% and 14.8%, respectively.
